# In the supplement of paper PMC9446081:
# ± gives the standard deviation of the averaged measurements.
# Target: MurC (UniProt C4ZRI6)
# Experiment: relative enzymatic activity vs untreated control (fraction); higher = less inhibition
# Conditions: 100 µM; incubation time: 2 h at 37 C
# Procedure: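 In vitro enzymatic inhibition assays (ProFoldin kits) for 12 purified essential E. coli enzymes or complexes, each treated with 218 active antibacterial compounds at 100 µM for 2 h at 37°C. Read-outs were fluorescence or absorbance (phosphate detection, dye binding), converted to activity via standard curves and expressed relative to untreated DMSO controls.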
# Sequence of MurC (C4ZRI6 whole entry, looked up): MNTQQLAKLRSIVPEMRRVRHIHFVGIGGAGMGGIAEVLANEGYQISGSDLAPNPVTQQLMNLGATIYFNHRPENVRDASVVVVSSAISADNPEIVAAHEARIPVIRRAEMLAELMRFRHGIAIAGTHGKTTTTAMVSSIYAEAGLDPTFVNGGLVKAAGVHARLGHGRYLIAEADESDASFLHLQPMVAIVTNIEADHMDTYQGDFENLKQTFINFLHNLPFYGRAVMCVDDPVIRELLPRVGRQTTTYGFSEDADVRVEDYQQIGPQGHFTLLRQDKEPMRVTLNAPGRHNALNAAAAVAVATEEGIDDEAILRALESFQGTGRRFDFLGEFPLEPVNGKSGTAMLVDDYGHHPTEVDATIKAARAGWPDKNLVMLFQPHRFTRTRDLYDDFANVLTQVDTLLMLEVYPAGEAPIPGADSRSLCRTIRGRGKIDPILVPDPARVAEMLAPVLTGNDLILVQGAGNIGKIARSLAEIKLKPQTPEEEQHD
row,Compound,relative enzymatic activity
1,NCCONC(=O)[C@@H]1CC[C@@H]2CN1C(=O)N2OS(=O)(=O)O,0.944 ± 0.034
2,O=C(O)c1c(O)c2c([nH]c1=O)CCCC2,0.602 ± 0.36
3,CON=C(C(=O)N[C@@H]1C(=O)N2C(C(=O)O)=C(CSc3nc(=O)c(O)nn3C)CS[C@H]12)c1csc(N)n1,0.751 ± 0.23
4,CN(C)c1ccc(O)c2c1C[C@@H]1C[C@@H]3[C@@H](N(C)C)C(=O)C(C(N)=O)=C(O)[C@]3(O)C(=O)[C@H]1C2=O,1.17 ± 0.024
5,C=CC1=C(C(=O)O)N2C(=O)[C@@H](NC(=O)/C(=N\O)c3csc(N)n3)[C@H]2SC1,1 ± 0.028
6,N[C@@H]1CN(c2c(F)cc3c(=O)c(C(=O)O)cn([C@@H]4C[C@@H]4F)c3c2Cl)CC12CC2,0.971 ± 0.044
7,CCC(C)CCCCC(=O)NC(CCN)C(=O)NC(C(=O)NC(CCN)C(=O)NC1CCNC(=O)C(C(C)O)NC(=O)C(CCN)NC(=O)C(CCN)NC(=O)C(CC(C)C)NC(=O)C(Cc2ccccc2)NC(=O)C(CCN)NC1=O)C(C)O.O=S(=O)(O)O (stereo not given),0.986 ± 0.057
8,NCCC(O)C(=O)NC1CC(N)C(OC2OC(CN)C(O)C(O)C2O)C(O)C1OC1OC(CO)C(O)C(N)C1O.O (stereo not given),1.0305 ± 0.00019
9,COc1cc2c(cc1OC)C(=O)C(CC1CCN(Cc3ccccc3)CC1)C2.Cl (stereo not given),0.993 ± 0.29
10,Cc1nnc(SCC2=C(C(=O)[O-])N3C(=O)C(NC(=O)Cn4cnnn4)C3SC2)s1.[Na+] (stereo not given),1.05 ± 0.11
11,Nc1nc(C(=CCC(=O)O)C(=O)NC2C(=O)N3C(C(=O)O)=CCSC23)cs1 (stereo not given),0.885 ± 0.2
12,O=C1C=CC(=O)N1,0.992 ± 0.03
13,CC1CCc2cc(F)cc3c(=O)c(C(=O)O)cn1c23 (stereo not given),1.01 ± 0.053
14,CCC1OC(=O)C(C)C(OC2CC(C)(OC)C(O)C(C)O2)C(C)C(OC2OC(C)CC(N(C)C)C2O)C(C)(O)CC(C)CN(C)C(C)C(O)C1(C)O (stereo not given),0.998 ± 0.082
15,Cl.NC1CCN(c2c(F)cc3c(=O)c(C(=O)O)cn(C4CC4)c3c2Cl)C1 (stereo not given),1.06 ± 0.063
16,CN(C)C1C(O)=C(C(N)=O)C(=O)C2(O)C(O)=C3C(=O)c4c(O)cccc4C(C)(O)C3CC12.Cl (stereo not given),1.05 ± 0.039
17,CN(C)CCC=C1c2ccccc2COc2ccc(CC(=O)O)cc21.Cl,0.905 ± 0.018
18,CO/N=C(\C(=O)N[C@@H]1C(=O)N2C(C(=O)O)=C(C[N+]3(C)CCCC3)CS[C@H]12)c1csc(N)n1,0.8921 ± 0.007
19,CC(C)CCCC(=O)N[C@@H](CCNCS(=O)(=O)O)C(=O)N[C@H](C(=O)N[C@@H](CCNCS(=O)(=O)O)C(=O)N[C@H]1CCNC(=O)[C@H]([C@@H](C)O)NC(=O)[C@H](CCNCS(=O)(=O)O)NC(=O)[C@H](CCNCS(=O)(=O)O)NC(=O)[C@H](CC(C)C)NC(=O)[C@H](CC(C)C)NC(=O)[C@H](CCNCS(=O)(=O)O)NC1=O)[C@@H](C)O,1.16 ± 0.21
20,COC1=C(OC)C(=O)C(CCCCCCCCCC[P+](c2ccccc2)(c2ccccc2)c2ccccc2)=C(C)C1=O,0.344 ± 0.24

row,Compound,relative enzymatic activity
1,O=C(O)P(=O)(O)O,0.972 ± 0.058
2,O=C1CN(/N=C/c2ccc([N+](=O)[O-])o2)C(=O)N1,1.33 ± 0.34
3,CC(C)[C@@H](CC[C@@H](C)[C@H]1CC[C@H]2[C@@H]3[C@H](O)C[C@H]4C[C@@H](NCCCNCCCCN)CC[C@]4(C)[C@H]3CC[C@]12C)OS(=O)(=O)O,0.882 ± 0.078
4,NCC1OC(OC2C(N)CC(N)C(OC3OC(CO)C(O)C(N)C3O)C2O)C(N)CC1O (stereo not given),1.11 ± 0.046
5,C=C1c2cccc(O)c2C(=O)[C@@H]2C(=O)[C@]3(O)C(=O)[C@@H](C(N)=O)C(=O)[C@@H](N(C)C)[C@@H]3[C@@H](O)[C@H]12,1.03 ± 0.034
6,C/C(=C\C(=O)OCCCCCCCCC(=O)O)C[C@@H]1OC[C@H](C[C@@H]2O[C@H]2[C@@H](C)[C@H](C)O)[C@@H](O)[C@H]1O,0.891 ± 0.065
7,O=C1OCCN1N=Cc1ccc([N+](=O)[O-])o1,1.03 ± 0.054
8,COc1c(N2CCNC(C)C2)c(F)cc2c(=O)c(C(=O)O)cn(C3CC3)c12 (stereo not given),1 ± 0.027
9,CC(N)O.Cc1cc(CC(C)CC(C)(C)C)n(O)c(=O)c1 (stereo not given),1.11 ± 0.024
10,O=C(NC(CO)C(O)c1ccc([N+](=O)[O-])cc1)C(Cl)Cl (stereo not given),1.04 ± 0.033
11,COC1(NC(=O)CSCC#N)C(=O)N2C(C(=O)[O-])=C(CSc3nnnn3C)CSC21.[Na+] (stereo not given),1.59 ± 0.09
12,Cl.Cl.N=C(NCCCCCCNC(=N)NC(=N)Nc1ccc(Cl)cc1)NC(=N)Nc1ccc(Cl)cc1,0.901 ± 0.04
13,N[C@@H](C(=O)N[C@@H]1C(=O)N2C(C(=O)O)=C(Cl)CS[C@H]12)c1ccccc1,0.902 ± 0.062
14,NC(=O)N/N=C/c1ccc([N+](=O)[O-])o1,1.08 ± 0.033
15,CO/N=C(\C(=O)N[C@@H]1C(=O)N2C(C(=O)O)=C(CSc3nnnn3C)CS[C@H]12)c1csc(N)n1,1.05 ± 0.082
16,CCCCCCCCCCCCC[N+](C)(C)Cc1ccccc1.O.[Cl-],0.556 ± 0.086
17,CC1CCC2(C)C(C=O)=CCCC2C1(C)CC1OC(O)C(=O)C12CO2 (stereo not given),0.933 ± 0.1
18,CC(C)(O/N=C(\C(=O)N[C@@H]1C(=O)N2C(C(=O)O)=C(C[N+]3(CCNC(=O)c4ccc(O)c(O)c4Cl)CCCC3)CS[C@H]12)c1csc(N)n1)C(=O)O,0.83 ± 0.29
19,N[C@@H](C(=O)N[C@@H]1C(=O)N2C(C(=O)O)=C(Cl)CC[C@H]12)c1ccccc1,0.967 ± 0.054
20,NCc1ccccc1CC(=O)NC1C(=O)N2C(C(=O)O)=C(CSc3nnnn3CC(=O)O)CSC12 (stereo not given),1.05 ± 0.17
